Tests used:
Format in all cases: functional
Plasmodium falciparum [1] = experiment: GSK_TCMDC: Inhibition of Plasmodium falciparum 3D7 in whole red blood cells, using parasite LDH activity as an index of growth. Test compounds present at 2uM
Plasmodium falciparum [2] = experiment: GSK_TCMDC: Inhibition of Plasmodium falciparum Dd2 in whole red blood cells, using parasite LDH activity as an index of growth. Test compounds present at 2uM
HepG2 = experiment: GSK_TCMDC: Percent inhibition of human HepG2 cell line. Test compounds present at 10uM.

| SMILES | Inhibition (Plasmodium falciparum [1]) [%] | Inhibition (Plasmodium falciparum [2]) [%] | Inhibition (HepG2) [%] |
| --- | --- | --- | --- |
| CN1CCCC1CCNCc1cccc(-c2cnc(N3CCCC(C)(C)C3)nc2)c1 (stereo not drawn) | 98 | 95 | 99 |
| CCC(C)(C)c1ccc(N2C(N)=NC(N)=NC2(C)C)cc1.Cl | 91 | 4 | 40 |
| CCCNCc1ccc(-c2ccc(CN(CC3CCCO3)C(=O)COc3ccccc3Cl)cc2)nc1.O=C(O)C(F)(F)F (stereo not drawn) | 89 | 11 | 5 |
| CCCCNc1cc(C)nc(NCc2ccccc2)n1 | 97 | 37 | 23 |
| O=C(NCC1CCN(Cc2ccc3c(c2)OCCO3)C1)c1cc(-c2ccccc2F)cs1.O=C(O)C(F)(F)F (stereo not drawn) | 95 | 0 | 18 |
| Cc1nc(-c2cccc(NC(C)C(=O)Nc3cc(C(F)(F)F)ccc3N3CCOCC3)c2)cs1 (stereo not drawn) | 82 | 97 | 3 |
| Cc1ccc(Cn2nc(Cl)c(N3CCNCC3)cc2=O)cc1NC(=O)Nc1ccc(-c2ccccc2)cc1.O=C(O)C(F)(F)F | 98 | 97 | 100 |
| CC(=O)N1CCC(C(=O)Nc2ccc(-c3cccc(-c4nc5cc(C(F)(F)F)ccc5[nH]4)c3)cc2)CC1 | 88 | 33 | 82 |
| NC(=O)c1cnc2cc(-c3ccncc3)cc(Nc3ccc(NC(=O)C4CCCCC4)cc3)c2c1 | 98 | 99 | 58 |
| Cc1cc(NCCC(=O)Nc2ccccc2)nc(NCCc2cccnc2)n1.O=C(O)C(F)(F)F | 84 | 4 | 0 |
| CNS(=O)(=O)c1ccc(NC(=O)c2cc(-c3cccnc3)nc3ccc(Br)cc23)cc1 | 100 | 55 | 9 |
